In general, AC50 refers to the concentration giving half of the maximal activity seen.

The source made the active and inactive calls. How the source made its calls: active means hit-call score of the fitted dose curve at least 0.9, where 1 is the maximum; inactive means score below 0.9.

Sequence of Nuclear factor NF-kappa-B p105 subunit (Homo sapiens) (P19838 whole entry, looked up): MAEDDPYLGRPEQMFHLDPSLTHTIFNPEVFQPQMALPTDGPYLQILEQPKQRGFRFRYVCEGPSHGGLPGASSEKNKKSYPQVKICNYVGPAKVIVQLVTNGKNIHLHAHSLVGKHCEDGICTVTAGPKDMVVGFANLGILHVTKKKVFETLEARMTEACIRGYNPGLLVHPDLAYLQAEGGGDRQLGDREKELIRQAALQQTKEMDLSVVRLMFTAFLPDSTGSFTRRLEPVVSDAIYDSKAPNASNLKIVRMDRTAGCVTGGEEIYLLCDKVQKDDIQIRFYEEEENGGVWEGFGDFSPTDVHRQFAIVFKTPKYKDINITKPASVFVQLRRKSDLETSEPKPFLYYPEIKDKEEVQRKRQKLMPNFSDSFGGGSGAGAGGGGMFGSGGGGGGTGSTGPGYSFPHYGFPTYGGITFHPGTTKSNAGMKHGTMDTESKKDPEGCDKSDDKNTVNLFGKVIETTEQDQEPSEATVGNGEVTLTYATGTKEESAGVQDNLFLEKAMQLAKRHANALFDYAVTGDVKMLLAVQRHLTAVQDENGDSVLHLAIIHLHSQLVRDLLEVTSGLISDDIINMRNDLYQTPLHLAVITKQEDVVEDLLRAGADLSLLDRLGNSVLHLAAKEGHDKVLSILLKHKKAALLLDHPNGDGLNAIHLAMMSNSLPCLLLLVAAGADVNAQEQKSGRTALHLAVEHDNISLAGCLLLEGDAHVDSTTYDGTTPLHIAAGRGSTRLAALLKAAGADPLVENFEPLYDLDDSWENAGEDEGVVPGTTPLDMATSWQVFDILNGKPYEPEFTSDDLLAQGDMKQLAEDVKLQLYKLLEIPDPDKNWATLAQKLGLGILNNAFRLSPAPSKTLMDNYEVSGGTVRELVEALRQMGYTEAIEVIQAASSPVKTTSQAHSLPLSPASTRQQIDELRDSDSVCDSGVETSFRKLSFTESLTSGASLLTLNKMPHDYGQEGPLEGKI

Read-out in this assay: Nuclear factor NF-kappa-B p105 subunit (Homo sapiens) (UniProt P19838)
Put plainly: LTEA_HepaRG_NFKB1: Life Technologies and Expression Analysis (LTEA) Assay for Nuclear Factor Kappa B Subunit 1 (NFKB1) using HepaRG (AID 2283521).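 On outcome: TaqMan qRT-PCR transcript normalised to ACTB GAPDH and POLR2A housekeeping genes.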 The note with it: mRNA level, 48 h; actives raise or lower the signal. As for the experimental part: LTEA_HepaRG is a cell based, multiplexed-readout assay that uses HepaRG, a human liver cell line, with measurements taken at 48 hours after chemical dosing on a 96-well plate.LTEA_HepaRG_NFKB1 is one of 102 assay component(s) measured in the LTEA HepaRG cell culture assay. It is a marker of Cell proliferation, survival, death.Data from the assay component LTEA_HepaRG_NFKB1 was analyzed into 1 endpoint. This assay endpoint, LTEA_HepaRG_NFKB1, was analyzed with bidirectional fitting relative to DMSO as the negative control and baseline of activity. Using a type of inducible reporter, measures of mRNA induction for gain or loss-of-signal activity can be used to understand regulation of transcription factor activity. To generalize the intended target to other relatable targets, this assay endpoint is annotated to the dna binding intended target family, where the subfamily is NF-kappa B.
A total of 1060 chemcials from the ToxCast library were tested in eight-point concentration-response experiments. Cell culture and cytotoxicity assays were conducted at Thermo Fisher Scientific's Custom Services facility (Madison, WI). A single lot of human HepaRG cells (Thermo Fisher Scientific, Frederick, MD) was used for the cell culture experiments. 96-well format collagen type I coated plates of human HepaRG cells were prepared using established methods. Briefly, cryopreserved HepaRG cells were thawed, plated at a density of approximately 100,000 cells/well in HepaRG Thaw, Plate, and General Purpose media (HPRG770, Thermo Fisher Scientific), and incubated for 48 hours. 0.5% DMSO was selected as vehicle control to balance the requisite need of DMSO in HepaRG cultures to maintain differentiation (for example, baseline metabolism, proportions of hepatocytes vs. cholangiocytes), while enabling further hepatic receptor pathway activation (for example, PXR and CAR) in response to chemical exposure. 48 hours after plating, the culture medium was replaced with HepaRG Serum-Free Incudtion Media. Cells were exposed to each test chemical in duplicate and maintained in CO2 incubators for another 48 hours. Chemical plates were thawed to room temperature and 200x concentrations of treatment groups were prepared. 8-point conentration-reponse curves were made with the highest exposure at 100 uM, followed by half-log dilutions, all in 0.5% DMSO. Each test plate contained variouse controls, induction positive controls (1mM phenobarbital), cytotoxicity positive controls ([…] aflatoxin B1), vehicle controls (0.5% DMSO), and total lysis controls (0.5% DMSO). Cell morphology images were taken using an Essen IncuCyte FLR automated microscope, with six 96-well plates imaged in about 24 minutes. Images were captured and exported and JPEG files. Spent culture media was transfered to black-well plates for the LDH assay, and remaining media was sorted at -80 C for later use. Cells were treated with RLT buffer and frozen until shipped for gene expression analysis. Total RNA was isolated from the cell suspension in 75 uL of Buffer RLT (Qiagen, Germantown, MD 20874) by Quintiles/Expression Analysis (Durham, NC) using a custom isolation procedure. Total RNA from each plate well was transferred to a preamplification plate. Fluidigm's 96.96 Dynamic ArrayTM (Fluidigm, Amsterdam, the Netherlands) technology was used for gene expression analyses by quantitative reverse transcription polymerase chain reaction (qRT-PCR, performed by Quintiles/Expression Analysis, Durham, NC)89. Standard TaqManTM Assays (Applied Biosystems/ThermoFisher Scientific, Foster City, CA) were used to assess the expression of 93 genes selected based on their selectivity and sensitivity to important hepatic receptors known to be modulated by environmental chemicals; importance in human hepatocyte functionality; and hepatotoxicity. […]
As to `c1ccc(Nc2ccccc2)cc1`, the outcome was inactive.

Regarding `C[C@]12C[C@H](O)[C@H]3[C@@H](CCC4=CC(=O)CC[C@@]43C)[C@@H]1CC[C@@H]2C(=O)CO`, the call was inactive.

For the compound `CCCOC(=O)c1ccc(C(=O)OCCC)nc1`, the compound was called inactive.

On to `O=C(c1ccccc1)C1CCCCC1`, for which the call was inactive.

For the compound `CCNc1nc(N)nc(Cl)n1`, the compound was classed as inactive.

Consider `CC(C)CCCCCCc1ccc(O)cc1`, for which the compound was called inactive.

For the compound `CCOC(=O)NCCOc1ccc(Oc2ccccc2)cc1`, the call was inactive.

As for `COC(=O)c1ccccc1C(=O)O`, the compound was classed as inactive.

Turning to `CC(C)(c1ccc(O)cc1)c1ccc(O)cc1`, the outcome was inactive.

Take `CCCCOC(=O)C(C)Oc1ccc(Oc2ccc(C(F)(F)F)cn2)cc1` (configuration not stated): the result was inactive.

Take `C#C[C@]1(O)CC[C@H]2[C@@H]3CCC4=CC(=O)CC[C@@H]4[C@H]3CC[C@@]21CC`: the compound was called inactive.

As for `CCCCCCC(C)OC(=O)COc1nc(F)c(Cl)c(N)c1Cl` (configuration not stated), the result was inactive.

As for `CCCCC(CC)CN1C(=O)C2C3C=CC(C3)C2C1=O` (configuration not stated), the call was inactive.

In the case of `O=C(c1ccc(O)cc1O)c1ccc(O)cc1O`, the result was inactive.

With `CCSC(=O)N(CC(C)C)CC(C)C`, the outcome was inactive.

In the case of `O=C(O)C1(C(=O)Nc2ccc(Cl)cc2Cl)CC1`, the AC50 is 22.9 µM (active).

As to `CCOC(=O)C(C)Oc1ccc(Oc2nc3ccc(Cl)cc3o2)cc1` (configuration not stated), the result was inactive.

Consider `CCC(C)OC(=O)N1CCCCC1CCO` (configuration not stated), for which the result was inactive.

On to `c1ccc2[nH]c(-c3cscn3)nc2c1`, for which the compound was called inactive.

Consider `CC(C)(C)[C@@H](O)[C@@H](Cc1ccc(Cl)cc1)n1cncn1`, for which the outcome was inactive.

On to `CCCCOCCOCCOCc1cc2c(cc1CCC)OCO2`, for which the result was inactive.

Regarding `N#CSCSc1nc2ccccc2s1`, the call was inactive.

Take `CCN(Cc1c(F)cccc1Cl)c1c([N+](=O)[O-])cc(C(F)(F)F)cc1[N+](=O)[O-]`: the result was inactive.

On to `CCCN(CCC)c1c([N+](=O)[O-])cc(C(F)(F)F)c(N)c1[N+](=O)[O-]`, for which the compound was called inactive.

In the case of `C[C@]12CC[C@@H]3c4ccc(O)cc4C[C@@H](CCCCCCCCCS(=O)CCCC(F)(F)C(F)(F)F)[C@H]3[C@@H]1CC[C@@H]2O` (some centres not stated), the AC50 was 0.0508 µM (active).

For `CCCCOC(=O)[C@@H](C)Oc1ccc(Oc2ccc(C(F)(F)F)cn2)cc1`, the result was inactive.

In the case of `O=C(Nc1ccc([N+](=O)[O-])cc1Cl)c1cc(Cl)ccc1O`, the call was inactive.
